The values below come from PubChem BioAssay.

SMILES strings stand for the structures. Unmarked numbers belong to inactive results. For part of these data: Entries with a potency or affinity are not part of this list. Activity calls are given as the source filed them. Unless noted, the rule behind the calls is not given here.

A short description of experiment [1]: antimalarial activity against Dd2 strain (AID 2302;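 active = growth inhibition above 50% at the single 2 µM test dose, taken to imply half-maximal potency below 2 µM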;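 note: 0% = DMSO untreated growth and 100% = chloroquine plus artemisinin killed control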). The settings on record: P. falciparum Dd2 in RBCs, LDH growth readout, 72 h; at 2 µM; active compounds read high.
Experiment [2] in a line: human hepatoma cell viability loss – ATP luminescence, cytotoxicity control for P. falciparum antimalarial project, primary screen (AID 2303;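 active = inhibition above 50%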;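 note: 0% = DMSO wells and 100% = digitonin-killed cells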). The settings on record: HepG2 viability, 24-48 h, at 10 µM, active compounds read high.
Experiment [3] deals with L-lactate dehydrogenase (Plasmodium falciparum (isolate CDC / Honduras)) (UniProt Q27743). In words: PfLDH activity inhibition – cell lysate, 3D7 strain, counter-screen for P. falciparum growth inhibition project (AID 2304).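 Note: 0% = vehicle and 100% = reference inhibitor.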 The settings on record: P. falciparum 3D7 crude extract, LDH APAD/NBT absorbance; at 2 µM; active compounds read high. On the technique in general: Counterscreens check selectivity or assay interference.

Experiment [4] can be described thus: inhibition of 3D7 malaria parasite growth – strain 3D7 (AID 2306).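 Note: 0% = DMSO wells and 100% = chloroquine plus artemisinin control wells.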 The settings on record: P. falciparum 3D7 erythrocytic growth, LDH absorbance, 72 h; at 2 µM; active compounds read high.
Experiment [5] concerns the target Calcium-dependent protein kinase 1 (Plasmodium falciparum (isolate 3D7)) (UniProt P62344). Kind of experiment: PfCDPK1 kinase inhibitors, biochemical, TCAMS library (AID 1159585; cut-off not given, nearly all actives have IC50 up to about 0.98 µM;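 note: inhibitors leave more ATP so luminescence rises with inhibition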). The settings on record: recombinant PfCDPK1, Kinase-Glo ATP depletion luminescence. (In general: Kinase-Glo measures the ATP left after a reaction by luminescence.)
Experiment [6] has as its target Plasmodium falciparum protein kinase 6 (PK6, PF3D7_1337100) (UniProt Q8IDW1). Kind of experiment: PfPK6 kinase inhibitors, biochemical, TCAMS library (AID 1159586). The settings on record: recombinant PfPK6, Kinase-Glo ATP depletion luminescence.
Experiment [7] addresses Protein kinase 7 (PK7), Plasmodium falciparum 3D7 (PF3D7_0213400) (UniProt Q7YTF7). Kind of experiment: inhibition of Plasmodium PK7 catalytic activity – biochemical, TCAMS antimalarial set, Kinase-Glo luminescence (AID 1159587). The settings on record: recombinant PfPK7, Kinase-Glo ATP depletion luminescence.
Experiment [8] has as its target Calcium-dependent protein kinase 4 (Plasmodium falciparum (isolate 3D7)) (UniProt Q8IBS5). In words: PfCDPK4 kinase inhibitors, biochemical, TCAMS library (AID 1159588; cut-off not given, nearly all actives have IC50 up to about 0.91 µM). The settings on record: recombinant PfCDPK4, Kinase-Glo ATP depletion luminescence.

Sequence of Calcium-dependent protein kinase 4 (Plasmodium falciparum (isolate 3D7)) (Q8IBS5 whole entry, looked up): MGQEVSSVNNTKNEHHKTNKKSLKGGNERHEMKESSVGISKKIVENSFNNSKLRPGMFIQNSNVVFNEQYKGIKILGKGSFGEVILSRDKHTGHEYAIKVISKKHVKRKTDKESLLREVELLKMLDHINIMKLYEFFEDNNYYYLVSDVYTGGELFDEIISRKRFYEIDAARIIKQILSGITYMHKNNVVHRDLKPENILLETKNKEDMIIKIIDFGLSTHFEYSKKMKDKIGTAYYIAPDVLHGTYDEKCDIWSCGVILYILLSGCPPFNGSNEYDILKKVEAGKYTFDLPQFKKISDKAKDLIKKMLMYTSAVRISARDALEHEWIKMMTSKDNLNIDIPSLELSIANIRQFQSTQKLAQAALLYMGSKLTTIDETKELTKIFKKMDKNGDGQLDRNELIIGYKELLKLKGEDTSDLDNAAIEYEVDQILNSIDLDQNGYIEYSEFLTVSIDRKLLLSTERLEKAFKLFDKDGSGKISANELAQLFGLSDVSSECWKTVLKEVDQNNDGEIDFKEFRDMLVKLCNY
Sequence of Protein kinase 7 (PK7), Plasmodium falciparum 3D7 (PF3D7_0213400) (Q7YTF7 1-343): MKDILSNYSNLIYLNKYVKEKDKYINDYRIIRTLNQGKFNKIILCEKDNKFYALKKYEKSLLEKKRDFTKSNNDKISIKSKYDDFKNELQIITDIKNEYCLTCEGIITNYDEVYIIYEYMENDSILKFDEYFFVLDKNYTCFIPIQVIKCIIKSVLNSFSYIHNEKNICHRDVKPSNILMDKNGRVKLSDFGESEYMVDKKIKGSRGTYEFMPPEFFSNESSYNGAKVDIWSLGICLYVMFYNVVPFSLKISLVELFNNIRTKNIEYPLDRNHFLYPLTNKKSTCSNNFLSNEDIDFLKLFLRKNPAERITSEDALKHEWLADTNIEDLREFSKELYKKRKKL
Sequence of Plasmodium falciparum protein kinase 6 (PK6, PF3D7_1337100) (Q8IDW1 1-305): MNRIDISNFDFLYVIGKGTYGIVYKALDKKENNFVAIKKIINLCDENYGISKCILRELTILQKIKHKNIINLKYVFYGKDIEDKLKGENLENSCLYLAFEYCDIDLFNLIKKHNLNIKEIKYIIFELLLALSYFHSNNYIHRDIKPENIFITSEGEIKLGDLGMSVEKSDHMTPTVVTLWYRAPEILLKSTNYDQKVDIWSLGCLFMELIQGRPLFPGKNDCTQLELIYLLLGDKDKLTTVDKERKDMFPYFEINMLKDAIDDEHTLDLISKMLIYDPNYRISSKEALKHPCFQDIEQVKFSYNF
Sequence of Calcium-dependent protein kinase 1 (Plasmodium falciparum (isolate 3D7)) (P62344 whole entry, looked up): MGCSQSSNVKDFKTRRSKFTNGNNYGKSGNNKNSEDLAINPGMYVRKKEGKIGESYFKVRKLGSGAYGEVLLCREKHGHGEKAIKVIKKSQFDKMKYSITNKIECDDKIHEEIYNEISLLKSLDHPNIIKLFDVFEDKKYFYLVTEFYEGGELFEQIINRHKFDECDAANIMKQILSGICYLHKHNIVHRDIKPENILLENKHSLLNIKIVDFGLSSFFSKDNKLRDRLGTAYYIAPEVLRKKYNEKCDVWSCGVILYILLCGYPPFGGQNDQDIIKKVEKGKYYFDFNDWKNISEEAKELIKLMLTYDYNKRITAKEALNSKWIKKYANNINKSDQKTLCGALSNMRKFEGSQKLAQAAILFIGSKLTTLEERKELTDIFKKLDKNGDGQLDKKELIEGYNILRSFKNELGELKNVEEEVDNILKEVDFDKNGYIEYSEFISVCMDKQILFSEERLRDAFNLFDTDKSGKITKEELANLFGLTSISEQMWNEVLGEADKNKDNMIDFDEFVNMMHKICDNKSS
Sequence of L-lactate dehydrogenase (Plasmodium falciparum (isolate CDC / Honduras)) (Q27743 whole entry, looked up): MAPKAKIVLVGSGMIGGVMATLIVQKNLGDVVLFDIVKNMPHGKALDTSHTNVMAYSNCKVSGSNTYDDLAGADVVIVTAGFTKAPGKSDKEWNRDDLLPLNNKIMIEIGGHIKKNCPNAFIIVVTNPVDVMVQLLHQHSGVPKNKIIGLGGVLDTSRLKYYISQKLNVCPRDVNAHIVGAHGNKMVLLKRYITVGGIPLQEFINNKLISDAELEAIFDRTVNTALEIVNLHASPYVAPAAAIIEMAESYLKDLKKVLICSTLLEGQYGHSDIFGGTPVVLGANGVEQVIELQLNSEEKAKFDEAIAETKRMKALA

On to `CC(C)(C)OC(=O)n1cc(C2CCN(CCCC34CCCc5cccc(c53)NC4=O)CC2)c2ccncc21` (centres undefined), for which the figures for the growth inhibition in experiment [1] and in experiment [4] were -2% and 92% (active), respectively. The inhibition (in general, the drop in the measured response relative to a control, in per cent) is 20% in experiment [2] and -5% in experiment [3]. The outcome in experiment [5], in experiment [6], in experiment [7] and in experiment [8] was inactive.

As to `O=C(Nc1ccc(-c2nc3ccccc3[nH]2)cc1)c1ccc([N+](=O)[O-])s1`, the figures for the growth inhibition in experiment [1] and in experiment [4] were 77% (active) and 101% (active), respectively. Also, the inhibition is 83% (active) in experiment [2] and -6% in experiment [3]. In addition, the outcome in experiment [5], in experiment [6], in experiment [7] and in experiment [8] was inactive.

Take `CN(C)c1nc2cc(-n3cnc4cc(-c5ccc(Cl)cc5)sc4c3=O)ccc2n1CCCN1CCCCC1`: the growth inhibition was 23% in experiment [1] and 97% (active) in experiment [4]. Moreover, the values for the inhibition in experiment [2] and in experiment [3] were 55% (active) and 1%, respectively. The outcome in experiment [5], in experiment [6], in experiment [7] and in experiment [8] was inactive.
